The results in this text go back to PubChem BioAssay.

Each structure is given as a SMILES string. The source made the active and inactive calls.

The assay can be described thus: CREB reporter modulators without forskolin, primary screen, cell-based, PC12, CRE-LacZ reporter, unstimulated (AID 1145). As to conditions: no forskolin, luminescence, 4.5 h, higher = more signal, called active from +8 up or from −8 down.
Consider `COc1cc2c(cc1O)C(c1cccs1)N(Cc1cc3c(cc1Br)OCO3)CC2` (stereo not given), for which the z-score was 0.0924 (inactive).

Regarding `CCC#CCN(Cc1ccccc1Br)[C@H](/C=C/C1CC1)[C@@H](O)Cc1ccccc1`, the z-score is 2.67 (inactive).

`COC(=O)[C@@]1(Cc2ccccc2)[C@H]2c3cc(C(=O)N4CCCC4)n(CCc4ccccn4)c3C[C@H]2CN1C(=O)c1ccccc1`: the z-score is 0.201 (inactive).

As for `CCCCC(CC)C(O)C1C=CC2C(=O)N(c3ccccc3)C(=O)C2N1Nc1ccccc1F` (stereo not given), the z-score is -0.433 (inactive).

Regarding `[N-]=[N+]=Nc1ccccc1[C@@H]1OC(c2ccc(OCCCO)cc2)=N[C@]1(Cc1ccccc1)C(=O)N1CCCCC1`, the z-score was 0.241 (inactive).

For the molecule `CC1CC/C=C\[C@H]2OC34C=CCN(C(C)C)C(=O)[C@H]3N(CCO)C(=O)[C@@H]4C2C(=O)O1` (stereo not given in full), the z-score is -0.619 (inactive).

Regarding `CCOC(=O)C1=C[C@@H](C(C)(C)C)N(S(=O)(=O)c2ccc(C)cc2)[C@H]1c1cccc2ccccc12`, the z-score was 1.14 (inactive).

As for `CC(C)[Si]1(C(C)C)OCc2cc(-c3ccc(-c4ccc(Cl)c(Cl)c4)o3)nc(-c3ccccc3)c21`, the z-score was 0.484 (inactive).

On to `CCCCCCc1nc(Cc2cc(OC)c(OC)c(OC)c2)cc2c1[Si](C(C)C)(C(C)C)OC2`, for which the z-score is 0.498 (inactive).

With `C=CC[C@@H](OC(=O)Nc1ccc(SC)cc1)c1ccc(O)c(F)c1`, the z-score was 9.49 (active).

In the case of `Cc1ccc(NN2C(C(O)c3c(F)cccc3Cl)C=CC3C(=O)N(C4CCCCC4)C(=O)C32)cc1` (stereo not given), the z-score was -0.0787 (inactive).

As for `COc1ccc([Si](C)(C)[C@@H]2[C@@H](CC(=O)N(CCO)Cc3ccccc3)O[C@]3(C(=O)N(Cc4cccc(N5CCCCC5=O)c4)c4ccccc43)[C@H]2C)cc1`, the z-score was 0.716 (inactive).

As to `NC(=O)[C@H]1[C@@H]2C(=O)O[C@@H](c3ccccc3)[C@@H](c3ccccc3)N2[C@@H](c2ccc(OCCO)cc2)[C@]12C(=O)Nc1ccc(C#CCCO)cc12`, the z-score was -0.465 (inactive).

Turning to `COc1cc(C(O)C2C=CC3C(=O)N(C)C(=O)C3N2Nc2ccccc2)cc(OC)c1OC` (stereo not given), the z-score is 0.246 (inactive).

`C#Cc1cc2ccccc2oc1=O`: the z-score was 0.136 (inactive).

Turning to `CC(=O)NCCCC[C@@H]1NC(=O)[C@@H]2C[C@H](C(=O)NCCCCCN)[C@H](c3cccc(OCCO)c3)N2C1=O`, the z-score is -1.34 (inactive).

As for `COc1ccc(CCNC(=O)[C@@]2(c3ccc([N+](=O)[O-])cc3)CC(=O)N(C3CCCCC3)[C@@H]2c2ccc(CO)cc2)cc1`, the z-score was -0.125 (inactive).

Turning to `NCCCCCNC(=O)[C@@H]1C[C@@H]2C(=O)N[C@@H](CCCCN)C(=O)N2[C@@H]1c1ccc(O)cc1`, the z-score was 0.0205 (inactive).

As to `NCCCCCNC(=O)[C@H]1C[C@H]2C(=O)N3CCC[C@H]3C(=O)N2[C@H]1c1cccc(OCCO)c1`, the z-score is 0.143 (inactive).

Turning to `COCCOC(=O)N1C(=O)[C@@]2(c3cc(C#CCCO)ccc31)[C@H](c1ccc(OCCO)cc1)N1[C@H](c3ccccc3)[C@H](c3ccccc3)OC(=O)[C@H]1[C@@H]2C(=O)Nc1nc2ccccc2s1`, the z-score is -0.618 (inactive).

In the case of `COC(=O)C1=CC(CCCO)=CC(c2cccs2)N(C)C=C1C(=O)OC` (stereo not given), the z-score was -0.285 (inactive).

For `COCCOC(=O)N1C(=O)[C@@]2(c3cc(C#CC4(O)CCCCCC4)ccc31)[C@H](c1ccc(O)cc1)N1[C@H](c3ccccc3)[C@H](c3ccccc3)OC(=O)[C@H]1[C@@H]2C(=O)N1CCN(c2ncccn2)CC1`, the z-score was -0.141 (inactive).

With `COc1ccc([Si](C)(C)[C@@H]2[C@@H](CCO)O[C@]3(C(=O)N(Cc4cccc(NC(=O)[C@H](C)O)c4)c4ccccc43)[C@H]2C)cc1`, the z-score is 10.2 (active).

Regarding `Cc1ccc(S[C@]2(C(=O)O)CC(=O)N(C3CCCCC3)[C@@H]2c2ccc(CO)cc2I)cc1`, the z-score is -0.269 (inactive).

Take `O=C1C[C@]2(c3ccc([N+](=O)[O-])cc3)C(=O)N(C3CC3)c3cc(CO)ccc3[C@H]2N1CC12CC3CC(CC(C3)C1)C2`: the z-score is -0.179 (inactive).

For the molecule `COCCCNC(=O)[C@@]1(Sc2ccc(C)cc2)CC(=O)N(C2Cc3ccccc3C2)[C@@H]1c1ccc(CO)cc1`, the z-score was 0.685 (inactive).

On to `O=C1OCCC=C[C@H]2OC34C=CCN(c5ccc6ccccc6c5)C(=O)[C@H]3N(CCCO)C(=O)[C@@H]4C12` (stereo not given in full), for which the z-score is -0.0778 (inactive).

On to `COC(=O)[C@@]1(Cc2ccc(F)cc2)[C@H]2c3cc(C(=O)N(C)C)n(CCc4ccc(OC)c(Br)c4)c3C[C@H]2CN1C(=O)c1ccccc1`, for which the z-score is 17.2 (active).

Turning to `[N-]=[N+]=Nc1ccccc1C[C@@]1(C(N)=O)N=C(c2ccc(OCCCO)cc2)O[C@@H]1c1ccccc1N=[N+]=[N-]`, the z-score is -0.207 (inactive).

As for `O=C(NCc1ccc(F)cc1)[C@H]1C[C@H]2C(=O)NCC(=O)N2[C@H]1c1ccc(O)cc1`, the z-score was 0.0124 (inactive).

As for `C=CCNC(=O)[C@@H]1[C@H]2C(=O)O[C@H](c3ccccc3)[C@H](c3ccccc3)N2[C@H](c2ccccc2OCCO)[C@@]12C(=O)Nc1ccc(C#CCCO)cc12`, the z-score is -1.7 (inactive).

As for `CCOC(=O)C[C@H]1[C@H](OC(=O)Cc2ccc3c(c2)OCO3)[C@@H](NC(=O)C2CCCCC2)c2cc(OCCCO)ccc2N1C(=O)c1ccccc1`, the z-score is 2.82 (inactive).

`COc1ccc([Si](C)(C)[C@@H]2[C@@H](CCO)O[C@]3(C(=O)N(Cc4ccccc4)c4ccc(N5CCOC5=O)cc43)[C@H]2C)cc1`: the z-score was 3.23 (inactive).

On to `C=C(/C(=C/C[C@H](OC(C)=O)c1ccc(CO)o1)c1cnc2ccccc2c1)C(C)C`, for which the z-score was -0.671 (inactive).

`CCCCCCCCCCC(O)C1C=CC2C(=O)N(c3ccccc3)C(=O)C2N1Nc1ccc(C#N)cc1` (stereo not given): the z-score was -0.519 (inactive).
